CYP2C19 inh: human CYP2C19 inhibition; 96,000 tested, 21% active; CYP2C19 Supersomes, luciferin-H EGE luminescence, 30 min; AID 778; inhibition, % at 5 µM;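 active = CYP2C19 inhibition above a set limit at 5 µM in the primary screen, cut at about 50% in these data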
Target sequence (P33261 whole entry, looked up): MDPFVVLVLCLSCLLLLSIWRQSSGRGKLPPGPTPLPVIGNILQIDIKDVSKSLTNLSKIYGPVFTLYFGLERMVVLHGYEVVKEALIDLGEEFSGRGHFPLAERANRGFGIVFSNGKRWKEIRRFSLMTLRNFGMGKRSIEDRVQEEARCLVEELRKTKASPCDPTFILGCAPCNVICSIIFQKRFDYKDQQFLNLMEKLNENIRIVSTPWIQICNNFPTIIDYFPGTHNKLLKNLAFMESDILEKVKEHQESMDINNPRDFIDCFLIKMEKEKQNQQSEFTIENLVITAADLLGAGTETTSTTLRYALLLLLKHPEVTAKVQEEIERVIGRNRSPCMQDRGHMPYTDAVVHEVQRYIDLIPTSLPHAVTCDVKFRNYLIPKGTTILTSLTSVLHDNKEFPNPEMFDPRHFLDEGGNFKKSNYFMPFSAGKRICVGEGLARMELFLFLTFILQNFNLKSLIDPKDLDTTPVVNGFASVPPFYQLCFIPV
CYP2C9 inh: human CYP2C9 inhibition; P11712; CYP2C9 Supersomes, luciferin-H conversion, luminescence; inhibition, % at 5 µM; 96,000 tested, 20% active; AID 777;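 active = blocking of liver enzyme CYP2C9 beyond about 50% at 5 µM, limit read from the data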
CYP2C19 act: cytochrome P450 2C19 (human) activation. activation factor at 5 µM. P33261. recombinant CYP2C19, luciferin-H EGE luminescence; hits give high values; 0 = fully inhibited enzyme, 1 = untreated enzyme. AID 1025. 96,000 tested, under 10 active;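 active = activation factor of at least 2 at 5 µM in the primary screen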
Cav32 inh: human Cav3.2 channel inhibition, primary screen. 100,000 tested, 4% active. O95180. Cav3.2-expressing cells, Fluo-4 calcium fluorescence FDSS; hits give low values. B-score at 10 µM;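 active = single-dose well whose peak fluorescence ratio is a statistical outlier from its plate by either plate-standardised score or position-corrected B-score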
CYP2C9 activ: increases human cytochrome P450 2C9 activity; 96,000 tested, 1.4% active; activation factor at 5 µM; AID 1024; recombinant CYP2C9, luciferin-H conversion, luminescence; hits give high values; factor 1 = untreated enzyme, 0 = blocked; P11712;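 active = activation factor of 2 or more for CYP2C9 at a 5 µM dose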
Hits are given with their value; n = inactive; x = no result shown. Compounds with a hit are over-represented: about 27% of the library has one in this group of screens.

SMILES	CYP2C19 inh	CYP2C9 inh	CYP2C19 act	Cav32 inh	CYP2C9 activ
CCC(C)CCCCCCCCCCC(=O)O (configuration not stated)	x	x	x	n	x
Clc1ccc(OCc2cc(-c3ccccc3)no2)cc1Cl	n	69.1	n	n	n
O=C(NCCc1nc2ccccc2[nH]1)Nc1ccccc1	n	n	n	n	n
O=C(Nc1ccc2c(c1)OCCO2)c1ccc(Br)c(S(=O)(=O)N2CCOCC2)c1	82	53	n	n	n
CCO/C(C)=N/n1c2nc3ccccc3nc2c2c(=O)n(Cc3ccccc3Cl)c(C)nc21	n	53.1	n	n	n
CCc1ccccc1N1CSC2=C(C#N)C(c3cc(OC)c(OC)cc3OC)CC(=O)N2C1 (configuration not stated)	n	n	n	n	n
COc1ccccc1N1CCN(C(c2ccc(Cl)cc2)c2nnnn2C(C)(C)C)CC1 (configuration not stated)	89	87	n	n	n
CCN(CC)S(=O)(=O)c1ccc(C(=O)OCCNC(=O)c2cccnc2)cc1	n	72	n	n	n
CNC(=O)COc1ncnc2sccc12	n	n	n	n	n
Oc1ccccc1-c1nc(NCc2ccco2)c2ccccc2n1	n	n	n	n	n
CC(C)(C)NC(=O)CC(CC(=O)O)c1ccccc1 (configuration not stated)	n	n	n	n	n
CCC(CC)c1nnc(NC(=O)c2nc3nc(C)cc(C)n3n2)s1	n	n	n	n	n
COc1ccc(Cl)cc1NC(=O)CN1CCC(n2nnc3cc(F)ccc32)CC1	76	n	n	n	n
C/C(=N\NC(=O)c1cccc(F)c1)c1ccc(Br)s1	n	n	n	n	n
Cc1ccsc1C(=O)OCc1nc2ccccc2c(=O)[nH]1	72	87	n	n	n
CCCOc1ccc(/C=C/C(=O)Nc2ccc([N+](=O)[O-])cc2)cc1	n	59	n	n	n
CC(=O)c1cccc(NC(=O)CSc2nnc(-c3cccnc3)o2)c1	x	x	x	n	x
Cc1cc(C)c2[nH]c(=O)c(CN(Cc3ccc4c(c3)OCO4)Cc3nnnn3C3CCCC3)cc2c1	84.4	90.8	n	n	n
COc1ccc(S(=O)(=O)Nc2ccc(F)c(F)c2)cc1Cl	61.1	n	n	n	n
CCOC(=O)Cn1nnnc1C(C(C)C)N(Cc1cc2c(C)cc(C)cc2[nH]c1=O)C1CCCC1 (configuration not stated)	x	x	x	n	x
Cc1n[nH]c(=O)nc1Nc1ccc(O)cc1	n	n	n	n	n
CCCCNC(=O)C1CC(c2cccc([N+](=O)[O-])c2)=NO1 (configuration not stated)	n	n	n	n	2
Cc1ccc(C)c2nc(SCC(=O)N3CCCc4ccccc43)c(C#N)cc12	n	n	n	n	n
CSc1nc2cc(Oc3cccc(Cl)c3Cl)c(Cl)cc2[nH]1	x	x	x	n	x
NC(=O)CSc1nnc(-c2ccncc2)n1-c1ccc(Cl)cc1	x	x	x	n	x
SMILES	CYP2C19 inh	CYP2C9 inh	CYP2C19 act	Cav32 inh	CYP2C9 activ
O=C(c1cccn2c(=O)c3ccccc3nc12)N1CCN(c2ccccn2)CC1	n	59	n	n	n
O=C1Nc2ccc(S(=O)(=O)NCCC3=CCCCC3)c3cccc1c23	61	n	n	n	n
Cc1c(C(=O)Nc2ccncc2)sc2nc(-c3ccccc3)cn12	n	79.2	n	n	n
Cc1ccc(-c2csc(N(CCCN3CCOCC3)C(=O)c3ccco3)n2)cc1	87.3	91.9	n	n	n
CCOc1ccc(S(=O)(=O)N(C)c2ccc(OCC(=O)OCc3c(C)noc3C)cc2)cc1	n	n	n	n	n
COC(=O)c1ccccc1S(=O)(=O)N(CCCN1CCOCC1)Cc1cccs1	x	x	x	n	x
O=C(Nc1ccccc1C1CC1)c1cccs1	n	n	n	n	n
COc1ccc(NC2=Nc3ccccc3N3C2=Nc2c(c(C)nn2-c2ccc(C)cc2)C3c2cccnc2)cc1 (configuration not stated)	n	56	n	n	n
CC1(C(=O)N(c2ccccc2)C(C(=O)NC2CCCC2)c2ccccn2)CC(=O)N=C2C=CC=CN21 (configuration not stated)	n	n	n	n	n
CCN(CC)C(=O)CSc1nc2ncc(Cl)cc2[nH]1	52.3	n	n	x	n
COc1cc(OC)c2c(c1O)OC(c1ccccc1)CC2=O (configuration not stated)	x	x	x	n	x
Cc1cc(C(F)(F)F)nc(SCC(=O)NC2CC3CCC2C3)n1 (configuration not stated)	82.9	n	n	n	2.1
CCOc1ccc2nc(NCCCNS(=O)(=O)c3ccccc3)c(C#N)cc2c1	n	55	n	n	n
COC(=O)c1nn(-c2ccccc2)c(Sc2ccc(C)cc2)c1/C=N/O	n	n	n	n	n
COc1ccc(CSCC(=O)N/N=C/c2ccccc2OCc2ccccc2)cc1	n	n	n	-5.8	n
Cc1ccccc1Cn1ccc(NC(=O)c2onc(C)c2Cl)n1	x	x	x	n	x
C=CCn1c(N)c(C(=O)NCc2ccco2)sc1=S	60	64	n	n	n
Cc1ccc(CC(=O)N2CCN(c3cccc(C(F)(F)F)c3)CC2)cc1	n	n	n	-5.4	n
CCOC(=O)c1cc(C(=O)OCC)cc(-n2cc(O)c(C(=O)OCC)n2)c1	n	n	n	n	n
O=C(CC(NS(=O)(=O)c1ccc(Cl)cc1)c1ccco1)NCc1ccco1 (configuration not stated)	61	n	n	x	n
COCCOc1nc2c(c(=O)n(C)c(=O)n2C)n1Cc1cccc(OC)c1	n	n	n	n	n
CCOC(=O)CSc1n[nH]c(NC(=O)c2cccc(C(F)(F)F)c2)n1	n	n	n	n	n
N#CCCN(Cc1ccccc1)C(=S)NC(=O)c1ccccc1	n	93	n	n	n
NS(=O)(=O)c1ccc(CCNc2ncnc3c2c(-c2ccccc2)cn3-c2ccc(F)cc2)cc1	n	56.9	n	n	n
CCOC(=O)C1CCN(S(=O)(=O)c2ccc(Cl)cc2OC)CC1	84.2	n	n	x	n
Nc1ccc(C(=O)Nc2ccco2)cc1	x	x	x	n	x
COC(=O)c1ccc(C(=O)OC)c(NC(=O)CCc2ccc(C)o2)c1	51	n	n	n	n
O=C(CCCCCN1C(=O)CCC1=O)Nc1ccc(Cl)c(C(F)(F)F)c1	69.4	n	n	n	n
Cc1ccc(-c2nc3ccccc3[nH]2)cc1NC(=O)/C=C/c1ccco1	n	79	n	n	n
Cc1cc(C(=O)OCC(=O)Nc2cc(C(F)(F)F)ccc2N2CCOCC2)c(C)o1	n	63	n	n	n

Compound activity deposited in PubChem by several laboratories.
